Assay results reported in the supplement of paper PMC10849652.
The full data set covers some 7,900 targets. This sample favours those with a hit. About 0.6% of all pairs of compound and target were hits. Values without a mark were called inactive.

Compound: c1cn2cc(-c3ccc4cn[nH]c4c3)nc(Nc3ccc(N4CCOCC4)cc3)c2n1 [entospletinib]
Assay: log2 fold change, soluble protein after heating vs DMSO (PISA); higher = thermal stabilisation; K562 cells, 10 uM, 30 min; active = over 0.2 and 3.5 SD of the protein, either way, in both replicates (recomputed)
Procedure, shortened: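 K562 cells (2×10^6 cells/mL) were treated with 10 μM compound for 30 min, and aliquots were heated for 3 min over 48°C-58°C. Pooled aliquots were extracted in PBS with 0.5% NP-40 at 4°C, and the supernatant after 21,000xg for 90 min was measured by TMTpro 16plex LC-MS/MS with channel sums equalised. Reported thermal stability, relative to control samples and from duplicates, is a log2 fold change.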

Chain of UniProt Q5VVJ2 (Q5VVJ2 whole entry, looked up): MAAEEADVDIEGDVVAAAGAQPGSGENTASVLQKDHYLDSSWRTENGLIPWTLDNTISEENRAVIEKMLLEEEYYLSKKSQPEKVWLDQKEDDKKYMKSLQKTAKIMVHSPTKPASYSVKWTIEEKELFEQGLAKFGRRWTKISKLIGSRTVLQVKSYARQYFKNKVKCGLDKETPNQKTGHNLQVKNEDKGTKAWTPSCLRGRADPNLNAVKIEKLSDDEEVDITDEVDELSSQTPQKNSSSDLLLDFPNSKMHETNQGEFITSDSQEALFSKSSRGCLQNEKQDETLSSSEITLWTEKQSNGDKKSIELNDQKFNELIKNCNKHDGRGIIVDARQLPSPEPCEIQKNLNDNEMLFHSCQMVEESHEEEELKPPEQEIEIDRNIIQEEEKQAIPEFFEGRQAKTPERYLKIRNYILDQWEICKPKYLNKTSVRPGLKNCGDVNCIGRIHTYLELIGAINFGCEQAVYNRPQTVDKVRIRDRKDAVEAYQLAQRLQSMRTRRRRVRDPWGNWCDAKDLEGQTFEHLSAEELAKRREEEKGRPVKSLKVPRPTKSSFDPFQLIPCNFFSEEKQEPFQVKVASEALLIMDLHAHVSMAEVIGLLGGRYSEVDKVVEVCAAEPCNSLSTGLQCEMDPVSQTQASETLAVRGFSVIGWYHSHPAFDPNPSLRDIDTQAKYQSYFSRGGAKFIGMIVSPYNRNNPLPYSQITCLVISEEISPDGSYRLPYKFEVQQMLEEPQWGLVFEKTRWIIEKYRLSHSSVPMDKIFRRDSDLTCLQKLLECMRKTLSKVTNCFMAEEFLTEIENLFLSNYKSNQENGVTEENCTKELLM
Chain of UniProt O00566 (O00566 whole entry, looked up): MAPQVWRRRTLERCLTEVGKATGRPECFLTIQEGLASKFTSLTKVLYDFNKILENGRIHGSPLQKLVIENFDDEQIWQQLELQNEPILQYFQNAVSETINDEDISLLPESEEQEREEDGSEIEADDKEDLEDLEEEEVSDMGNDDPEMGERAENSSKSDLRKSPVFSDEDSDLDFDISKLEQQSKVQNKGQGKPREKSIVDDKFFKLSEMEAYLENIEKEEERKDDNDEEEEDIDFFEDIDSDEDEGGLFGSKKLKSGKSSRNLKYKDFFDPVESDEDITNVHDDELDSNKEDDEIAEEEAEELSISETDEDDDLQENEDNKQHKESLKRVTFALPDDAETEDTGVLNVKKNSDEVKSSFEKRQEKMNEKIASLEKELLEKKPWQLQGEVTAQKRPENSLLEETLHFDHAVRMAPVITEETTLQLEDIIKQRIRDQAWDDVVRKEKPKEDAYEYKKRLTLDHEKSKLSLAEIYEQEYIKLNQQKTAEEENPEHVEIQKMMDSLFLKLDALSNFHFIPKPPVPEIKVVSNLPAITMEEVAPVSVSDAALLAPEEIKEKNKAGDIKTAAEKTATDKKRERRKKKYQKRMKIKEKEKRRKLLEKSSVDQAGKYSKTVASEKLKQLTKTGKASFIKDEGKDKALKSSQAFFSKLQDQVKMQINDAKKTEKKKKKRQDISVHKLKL
Chain of UniProt Q9HBL8 (Q9HBL8 whole entry, looked up): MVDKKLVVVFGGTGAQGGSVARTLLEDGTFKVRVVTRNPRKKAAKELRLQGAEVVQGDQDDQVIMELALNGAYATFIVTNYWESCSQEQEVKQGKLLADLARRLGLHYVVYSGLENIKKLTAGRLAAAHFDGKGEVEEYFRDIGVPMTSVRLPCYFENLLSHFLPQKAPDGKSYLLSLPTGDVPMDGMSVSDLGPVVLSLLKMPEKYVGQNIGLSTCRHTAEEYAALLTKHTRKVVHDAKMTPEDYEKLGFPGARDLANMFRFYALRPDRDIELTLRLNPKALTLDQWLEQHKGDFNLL
Chain of UniProt Q9HAN9 (Q9HAN9 whole entry, looked up): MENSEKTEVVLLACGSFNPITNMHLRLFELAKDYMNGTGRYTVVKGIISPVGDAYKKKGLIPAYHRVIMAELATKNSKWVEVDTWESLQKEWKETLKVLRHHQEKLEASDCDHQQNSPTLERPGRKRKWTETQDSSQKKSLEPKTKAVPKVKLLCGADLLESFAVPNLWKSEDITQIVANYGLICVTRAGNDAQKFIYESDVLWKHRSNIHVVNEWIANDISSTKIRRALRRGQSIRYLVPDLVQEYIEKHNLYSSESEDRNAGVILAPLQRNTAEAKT
Chain of UniProt P35580 (P35580 whole entry, looked up): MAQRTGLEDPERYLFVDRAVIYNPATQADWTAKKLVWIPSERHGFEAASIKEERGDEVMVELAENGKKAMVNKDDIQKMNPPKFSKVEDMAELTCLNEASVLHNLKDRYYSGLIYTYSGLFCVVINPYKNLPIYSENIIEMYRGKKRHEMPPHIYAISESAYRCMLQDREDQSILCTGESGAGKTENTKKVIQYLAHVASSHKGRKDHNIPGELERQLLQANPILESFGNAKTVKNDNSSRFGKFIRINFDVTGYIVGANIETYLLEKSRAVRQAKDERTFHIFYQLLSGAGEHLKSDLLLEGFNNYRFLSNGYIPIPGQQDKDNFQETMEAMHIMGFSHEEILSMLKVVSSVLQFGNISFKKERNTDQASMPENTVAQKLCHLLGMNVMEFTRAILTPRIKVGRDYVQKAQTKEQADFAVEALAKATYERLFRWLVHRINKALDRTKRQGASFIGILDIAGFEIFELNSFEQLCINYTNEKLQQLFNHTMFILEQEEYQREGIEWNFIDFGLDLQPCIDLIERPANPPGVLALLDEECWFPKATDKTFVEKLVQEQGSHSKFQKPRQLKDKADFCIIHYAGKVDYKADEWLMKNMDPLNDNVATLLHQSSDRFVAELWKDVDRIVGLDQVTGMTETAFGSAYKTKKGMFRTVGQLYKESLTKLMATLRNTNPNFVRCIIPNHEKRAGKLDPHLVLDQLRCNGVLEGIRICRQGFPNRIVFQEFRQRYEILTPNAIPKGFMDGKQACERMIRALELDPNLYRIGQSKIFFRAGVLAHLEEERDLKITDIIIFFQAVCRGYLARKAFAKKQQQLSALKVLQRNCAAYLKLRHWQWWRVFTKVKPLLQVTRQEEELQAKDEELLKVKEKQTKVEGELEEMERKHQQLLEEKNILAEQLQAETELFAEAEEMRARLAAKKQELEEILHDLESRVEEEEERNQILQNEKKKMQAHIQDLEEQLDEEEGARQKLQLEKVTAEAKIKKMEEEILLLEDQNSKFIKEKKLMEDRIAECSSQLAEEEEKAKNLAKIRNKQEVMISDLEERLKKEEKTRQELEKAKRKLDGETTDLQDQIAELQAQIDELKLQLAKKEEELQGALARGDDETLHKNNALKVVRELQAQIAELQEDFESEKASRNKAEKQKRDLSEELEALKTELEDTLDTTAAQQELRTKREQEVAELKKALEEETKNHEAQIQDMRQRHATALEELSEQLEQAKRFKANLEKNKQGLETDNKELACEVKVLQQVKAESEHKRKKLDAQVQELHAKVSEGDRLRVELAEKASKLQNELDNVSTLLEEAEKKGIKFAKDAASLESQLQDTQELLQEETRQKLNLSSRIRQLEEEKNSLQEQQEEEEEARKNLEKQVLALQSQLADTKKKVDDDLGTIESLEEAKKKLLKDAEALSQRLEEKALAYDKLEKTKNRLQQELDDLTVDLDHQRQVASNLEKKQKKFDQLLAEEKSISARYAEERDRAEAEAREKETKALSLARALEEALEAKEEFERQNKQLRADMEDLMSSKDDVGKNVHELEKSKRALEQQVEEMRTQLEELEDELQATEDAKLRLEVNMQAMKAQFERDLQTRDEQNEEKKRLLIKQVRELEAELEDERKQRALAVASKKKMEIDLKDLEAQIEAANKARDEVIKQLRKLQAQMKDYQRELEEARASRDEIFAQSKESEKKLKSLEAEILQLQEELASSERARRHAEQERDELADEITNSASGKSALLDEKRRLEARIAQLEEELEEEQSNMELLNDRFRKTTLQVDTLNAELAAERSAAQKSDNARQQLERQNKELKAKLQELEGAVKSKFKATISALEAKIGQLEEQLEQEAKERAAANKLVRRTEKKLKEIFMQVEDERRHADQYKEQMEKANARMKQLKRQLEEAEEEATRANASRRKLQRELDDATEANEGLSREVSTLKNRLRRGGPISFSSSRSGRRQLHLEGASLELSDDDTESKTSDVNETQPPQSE
Chain of UniProt Q15738 (Q15738 whole entry, looked up): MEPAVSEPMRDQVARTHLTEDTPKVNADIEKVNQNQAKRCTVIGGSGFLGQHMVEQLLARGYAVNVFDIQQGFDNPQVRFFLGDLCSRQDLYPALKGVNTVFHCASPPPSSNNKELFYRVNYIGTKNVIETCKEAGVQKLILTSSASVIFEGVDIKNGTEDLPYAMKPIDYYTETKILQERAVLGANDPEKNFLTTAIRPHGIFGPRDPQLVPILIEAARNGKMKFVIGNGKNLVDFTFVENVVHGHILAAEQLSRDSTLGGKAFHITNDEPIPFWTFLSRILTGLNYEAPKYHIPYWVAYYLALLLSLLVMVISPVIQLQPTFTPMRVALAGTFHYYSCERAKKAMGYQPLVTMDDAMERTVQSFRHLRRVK
Chain of UniProt Q13153 (Q13153 whole entry, looked up): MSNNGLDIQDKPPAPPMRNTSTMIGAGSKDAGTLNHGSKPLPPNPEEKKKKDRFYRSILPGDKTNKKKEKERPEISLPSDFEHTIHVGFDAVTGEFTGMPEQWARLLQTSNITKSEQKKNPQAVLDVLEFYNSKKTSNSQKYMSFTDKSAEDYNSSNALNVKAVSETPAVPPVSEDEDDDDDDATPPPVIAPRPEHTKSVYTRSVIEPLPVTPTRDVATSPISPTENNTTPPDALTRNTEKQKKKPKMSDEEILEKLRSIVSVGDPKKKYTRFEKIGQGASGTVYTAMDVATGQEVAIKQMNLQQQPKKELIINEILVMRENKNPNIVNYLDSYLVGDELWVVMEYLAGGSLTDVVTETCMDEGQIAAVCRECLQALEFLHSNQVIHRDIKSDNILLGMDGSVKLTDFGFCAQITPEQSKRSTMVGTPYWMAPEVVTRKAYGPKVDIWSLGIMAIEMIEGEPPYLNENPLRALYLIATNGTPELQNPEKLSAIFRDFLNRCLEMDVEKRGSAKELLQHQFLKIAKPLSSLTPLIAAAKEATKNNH

Row | Target | log2 fold change
1 | OGFR (UniProt Q9NZT2) | -0.008
2 | NA, A0A096LPI6 | 0.027
3 | NMNAT1 (UniProt Q9HAN9) | 0.084
4 | NMRAL1 (UniProt Q9HBL8) | 0.135
5 | MOV10 (UniProt Q9HCE1) | 0.14
6 | NEU1 (UniProt Q99519) | -0.025
7 | NCOA7 (UniProt Q8NI08) | 0.003
8 | MRPS9 (UniProt P82933) | 0.087
9 | NDUFA6 (UniProt P56556) | -0.041
10 | MYH10 isoform 3 (UniProt P35580) | -0.073
11 | OPHN1 (UniProt O60890) | -0.014
12 | NME2P1 (UniProt O60361) | -0.571
13 | NSDHL (UniProt Q15738) | -0.05
14 | MORC3 (UniProt Q14149) | -0.088
15 | MRPS21 (UniProt P82921) | -0.031
16 | MYSM1 (UniProt Q5VVJ2) | 0.141
17 | MMS19 isoform 8 (UniProt Q96T76) | 0.033
18 | MTOR (UniProt P42345) | -0.012
19 | MPHOSPH10 (UniProt O00566) | 0.082
20 | PAK1 isoform 2 (UniProt Q13153) | -0.02
21 | NMU (UniProt P48645) | 0.078
22 | NDUFAF6 (UniProt Q330K2) | -0.121
23 | OTUD4 (UniProt Q01804) | 0.105
